# Compound: Nc1ncnc2c1ncn2[C@@H]1O[C@H](COP(=O)(O)OP(=O)(O)OP(=O)(O)O)[C@@H](O)[C@H]1O [adenosine 5'-triphosphate]
# Assay: log2 fold change of tryptic peptide abundance, ligand vs vehicle (limited proteolysis) (log2 ratio); higher = more trypsin-susceptible (destabilized)
# Details: ligand concentration: 5 mM; sample: E. coli desalted lysate; replicate design: treated before aliquoting
# Method: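 HT-PELSA: desalted E. coli K-12 BW25113 lysate (with 12 mM MgCl2) incubated with 5 mM ATP (pH 7) or water for 30 min at 25 C, then a 4 min trypsin pulse at 22 C. Peptides were quantified by DIA-MS (4 replicates). Value is the peptide log2 fold change (treated/control); negative = stabilized. Scale: negative = ligand-stabilized region.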
# 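Further: lysate desalted by size exclusion to strip endogenous ATP, peptide intensities built from DIA-NN precursor signals, and peptides missing any value discarded before comparison.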
row,Target,log2 fold change
1,"UniProt P75957 (peptide sequence: KKPAEINSR, peptide start residue: 117)",-1.5
2,"UniProt P39160 (peptide sequence: TWQIAMDGSQKLPQR, peptide start residue: 366)",-0.725
3,"UniProt P76222 (peptide sequence: LLAVADWR, peptide start residue: 97)",-0.698
4,"UniProt P76909 (peptide sequence: SGLEGAFHQDPATLSGGQR, peptide start residue: 121)",0.631
5,"UniProt P77610 (peptide sequence: WLNAHEEGYHK, peptide start residue: 18)",-0.358
6,"UniProt P08997 (peptide sequence: TLSNGKPVTK, peptide start residue: 467)",-0.591
7,"UniProt Q46857 (peptide sequence: DLADKYGK, peptide start residue: 204)",-0.885
8,"UniProt P29018 (peptide sequence: HLSWVGQNPQLPAATLR, peptide start residue: 424)",-0.418
9,"UniProt P14175 (peptide sequence: YIEQGLSK, peptide start residue: 24)",1.4
10,"UniProt P77374 (peptide sequence: INHPDRLNYPMKR, peptide start residue: 106)",-0.781
11,"UniProt P56579 (peptide sequence: MGIQLEQK, peptide start residue: 172)",0.509
